Over roughly 140,000 sequences, “enrichment ratio after two sorts for PhoP signalling” has its median near 0; the highest 2% begin near 11. Shown is part of a subset that was picked to be rich in the highest values.
B1: PhoQ; a variant is named by its letters at X, in order, P23837 (parent)
chain: MKKLLRLFFPLSLRVRFLLATAAVVLVLSLAYGMVALIGYSVSFDKTTFRLLRGESNLFYTLAKWENNKLHVELPENIDKQSPTMTLIYDENGQLLWAQRDVPWLMKMIQPDWLKSNGFHEIEADVNDTSLLLSGDHSIQQQLQEVREDDDDAEMTHSVAVNVYPATSRMPKLTIVVVDTIPVELKSSYMVWSWFIYVLSANLLLVIPLLWVAAWWSLRPIEALAKEVRELEEHNRELLNPATTRELTSLVRNLNRLLKSERERYDKYRTTLTDLTHSLKTPLXXLQXXLRSLRSEKMSVSDAEPVMLEQISRISQQIGYYLHRASMRGGTLLSRELHPVAPLLDNLTSALNKVYQRKGVNISLDISPEISFVGEQNDFVEVMGNVLDNACKYCLEFVEISARQTDEHLYIVVEDDGPGIPLSKREVIFDRGQRVDTLRPGQGVGLAVAREITEQYEGKIVAGESMLGGARMEVIFGRQHSAPKDE

Variants of: B1
Test: enrichment ratio after two sorts for PhoP signalling (ratio (wild type AVST 3.29)); higher = more functional
Details: with PhoP (E. coli)

| Variant | enrichment ratio |
| --- | --- |
| TANR | ≤ 0.25 |
| ASYY | ≤ 0.25 |
| ASAG | 7.21 |
| ASAI | 13.2 |
| ASAT | 10.1 |
| ASAS | 15.3 |
| ASAD | ≤ 0.25 |
| KSAA | ≤ 0.25 |
| ASAA | 13.4 |
| ASRY | ≤ 0.25 |
| IFDK | ≤ 0.25 |
| WHPD | ≤ 0.25 |
| CLCS | ≤ 0.25 |
| RQQL | ≤ 0.25 |
| HTYY | ≤ 0.25 |
| MKAY | ≤ 0.25 |
| MEYY | 18.8 |
| MEAY | 13 |
| MTYY | 0.96 |
| STYY | ≤ 0.25 |
| NGYY | ≤ 0.25 |
| QEYY | 17.4 |
| RGYY | ≤ 0.25 |
| QIYY | ≤ 0.25 |

| Variant | enrichment ratio |
| --- | --- |
| MEYI | 11 |
| TGYY | 22.5 |
| MKYY | ≤ 0.25 |
| NFDN | ≤ 0.25 |
| RTPI | ≤ 0.25 |
| RQSW | ≤ 0.25 |
| IMCF | ≤ 0.25 |
| EDGY | ≤ 0.25 |
| SVSR | 6.38 |
| SVMR | 12.6 |
| KFAE | ≤ 0.25 |
| SVSQ | 13.4 |
| SVSF | 12.6 |
| SVTR | 8.52 |
| SVHQ | ≤ 0.25 |
| SVGR | 1.46 |
| SVAV | 7.92 |
| SVAE | 13.4 |
| SVHF | ≤ 0.25 |
| SVHP | ≤ 0.25 |
| WQKA | ≤ 0.25 |
| ARFL | ≤ 0.25 |
| KVIR | ≤ 0.25 |
| ADCI | ≤ 0.25 |

| Variant | enrichment ratio |
| --- | --- |
| PPMF | ≤ 0.25 |
| RIFK | 1.58 |
| NEIH | ≤ 0.25 |
| TNDC | ≤ 0.25 |
| MKCG | ≤ 0.25 |
| SVLY | 0.677 |
| SVVA | 1.32 |
| SVVG | 6.29 |
| SVTK | 11.9 |
| SVTG | 13.5 |
| SVWM | ≤ 0.25 |
| SVPA | ≤ 0.25 |
| SVHG | ≤ 0.25 |
| SVTM | 14.7 |
| SVTS | 7.51 |
| SVPM | 7.47 |
| SVTI | 12 |
| GRAK | ≤ 0.25 |
| PILY | ≤ 0.25 |
| EHER | ≤ 0.25 |
| QSNR | ≤ 0.25 |
| PYGV | ≤ 0.25 |
| SGYP | ≤ 0.25 |
| IIGH | ≤ 0.25 |

| Variant | enrichment ratio |
| --- | --- |
| RDSD | ≤ 0.25 |
| SVMG | 5.71 |
| SVMH | 22.9 |
| SVTC | 3.84 |
| SDSG | 0.62 |
| KFAH | ≤ 0.25 |
| KFSG | ≤ 0.25 |
| SVCC | 16.1 |
| NVAH | ≤ 0.25 |
| NVCC | ≤ 0.25 |
| SVSG | 13.4 |
| SVAH | 12.7 |
| SVWR | ≤ 0.25 |
| RVAP | ≤ 0.25 |
| WQNE | ≤ 0.25 |
| LLNR | ≤ 0.25 |
| TAVV | 1.05 |
| ARNK | ≤ 0.25 |
| QMLS | ≤ 0.25 |
| SVCS | 8.61 |
| LCNG | ≤ 0.25 |
| SVNH | 3.33 |
| SVPI | 5.93 |
| SVCG | 13.3 |

| Variant | enrichment ratio |
| --- | --- |
| SVTH | 11.9 |
| SVSK | 12.7 |
| SVSH | 10.5 |
| PVNG | ≤ 0.25 |
| SVWI | ≤ 0.25 |
| SVCI | 10.4 |
| SVNG | 12.5 |
| KLIS | ≤ 0.25 |
| NRHS | ≤ 0.25 |
| GGDF | ≤ 0.25 |
| FHQD | ≤ 0.25 |
| IWVM | ≤ 0.25 |
| HEVP | ≤ 0.25 |
| KFCH | ≤ 0.25 |
| SVMV | 9.33 |
| SVMQ | 15.2 |
| SLSF | 11.7 |
| SQSF | 7.01 |
| SVMS | 8.47 |
| SVCH | 12.5 |
| SVCF | 4.45 |
| SRSF | ≤ 0.25 |
| MQII | ≤ 0.25 |
| RDEG | ≤ 0.25 |

| Variant | enrichment ratio |
| --- | --- |
| FSHY | ≤ 0.25 |
| TALR | 3.62 |
| HPIF | ≤ 0.25 |
| AHVH | ≤ 0.25 |
| WIVH | ≤ 0.25 |
| KSVH | ≤ 0.25 |
| QEVH | ≤ 0.25 |
| TSVH | 11.7 |
| LCVH | ≤ 0.25 |
| TSCS | 14.7 |
| TEVH | 16.3 |
| TSCK | 3.25 |
| MEVH | 1.05 |
| KSCS | ≤ 0.25 |
| AIVH | 15 |
| VGWK | ≤ 0.25 |
| ATFQ | 2.02 |
| FKND | ≤ 0.25 |
| AFSM | 0.932 |
| RMFW | ≤ 0.25 |
| KYVH | ≤ 0.25 |
| TSCE | 8.23 |
| TSCI | 14.8 |
| STVH | 8.82 |

| Variant | enrichment ratio |
| --- | --- |
| TSCV | 17.3 |
| YRCV | ≤ 0.25 |
| KSCI | ≤ 0.25 |
| YSCV | 15.6 |
| SSVH | 14.4 |
| FSCV | 9.84 |
| KSCV | ≤ 0.25 |
| YSCI | 2.62 |
| TRVP | ≤ 0.25 |
| GWST | ≤ 0.25 |
| PYLQ | ≤ 0.25 |
| FLFH | ≤ 0.25 |
| RFWY | ≤ 0.25 |
| LSFF | 0.737 |
| MSSN | ≤ 0.25 |
| RYDM | ≤ 0.25 |
| PWRP | ≤ 0.25 |
| AMPS | ≤ 0.25 |
| SEVH | 17.3 |
| NSCA | ≤ 0.25 |
| TSCA | 15.2 |
| NSCQ | ≤ 0.25 |
| TSCT | 18.9 |
| KSCQ | ≤ 0.25 |

| Variant | enrichment ratio |
| --- | --- |
| SRVH | ≤ 0.25 |
| KSCA | ≤ 0.25 |
| KSCT | ≤ 0.25 |
| TSCQ | 21.3 |
| FSCT | ≤ 0.25 |
| SLVH | 2.06 |
| AGPW | ≤ 0.25 |
| MEVW | ≤ 0.25 |
| DAWH | ≤ 0.25 |
| VVRK | ≤ 0.25 |
| EQCP | ≤ 0.25 |
| QPNQ | ≤ 0.25 |
| MFMV | ≤ 0.25 |
| FTNT | ≤ 0.25 |
| TGEC | 1.95 |
| SFRM | ≤ 0.25 |
| FVEG | ≤ 0.25 |
| FWMV | ≤ 0.25 |
| MDAY | ≤ 0.25 |
| NVLK | ≤ 0.25 |
| MCDN | ≤ 0.25 |
| MCVN | ≤ 0.25 |
| FDAN | ≤ 0.25 |
| MCAT | 4.13 |

| Variant | enrichment ratio |
| --- | --- |
| MAAN | 14.7 |
| MKAT | ≤ 0.25 |
| MCWN | 16.1 |
| MCAN | 22.5 |
| MMWN | ≤ 0.25 |
| MEAT | 17.9 |
| MAQN | ≤ 0.25 |
| MCNL | ≤ 0.25 |
| DHKR | ≤ 0.25 |
| LPWC | ≤ 0.25 |
| DVVV | ≤ 0.25 |
| VKNA | ≤ 0.25 |
| RHPV | ≤ 0.25 |
| YEDC | ≤ 0.25 |
| MFAN | ≤ 0.25 |
| NEIN | ≤ 0.25 |
| MEIN | 11.2 |
| MDIN | ≤ 0.25 |
| QEAN | 2.7 |
| TEIN | 5.99 |
| MKAN | ≤ 0.25 |
| MEAN | 32.4 |
| MDAT | 25.1 |
| TEAN | 29.6 |

| Variant | enrichment ratio |
| --- | --- |
| MDNT | ≤ 0.25 |
| MDLT | ≤ 0.25 |
| IEYH | ≤ 0.25 |
| FRYS | ≤ 0.25 |
| FLVW | ≤ 0.25 |
| QNFD | ≤ 0.25 |
| TLAV | 11.9 |
| NGAV | ≤ 0.25 |
| TGAV | 17.1 |
| LLKV | ≤ 0.25 |
| KLAV | ≤ 0.25 |
| NIAV | ≤ 0.25 |
| TLKV | 48.4 |
| GGAV | 23.8 |
| GTAV | ≤ 0.25 |
| KLKV | ≤ 0.25 |
| RGAV | ≤ 0.25 |
| SLAV | 9.05 |
| FLFA | 0.339 |
| HVFA | ≤ 0.25 |
| EHCF | ≤ 0.25 |
| TDAV | 11.6 |
| ADAV | 5.88 |
| FDAV | ≤ 0.25 |

| Variant | enrichment ratio |
| --- | --- |
| ERLI | ≤ 0.25 |
| VDMS | ≤ 0.25 |
| KYSS | ≤ 0.25 |
| SQSS | 11.6 |
| SDSS | 0.569 |
| PLSS | ≤ 0.25 |
| TLSS | 12 |
| NVSS | ≤ 0.25 |
| VLSS | 0.29 |
| SESS | 13.9 |
| SPSS | ≤ 0.25 |
| TVSS | 11.6 |
| SRSS | ≤ 0.25 |
| SLSS | 6.86 |
| RKAE | ≤ 0.25 |
| AYPP | ≤ 0.25 |
| PNHN | ≤ 0.25 |
| VSWN | ≤ 0.25 |
| ESGC | ≤ 0.25 |
| QYRN | ≤ 0.25 |
| EVDI | ≤ 0.25 |
| PGYQ | ≤ 0.25 |
| KSSS | ≤ 0.25 |
| TTSS | 15.9 |

| Variant | enrichment ratio |
| --- | --- |
| FSSS | ≤ 0.25 |
| YTSS | ≤ 0.25 |
| TSSS | 14 |
| KQSS | ≤ 0.25 |
| HVKP | ≤ 0.25 |
| MNYD | ≤ 0.25 |
| VKMD | ≤ 0.25 |
| ISKH | ≤ 0.25 |
| KHQI | ≤ 0.25 |
| HSYE | ≤ 0.25 |
| AEVK | ≤ 0.25 |
| AEKC | ≤ 0.25 |
| AEVE | 7.98 |
| AEVA | ≤ 0.25 |
| AENK | ≤ 0.25 |
| AEVS | 16.2 |
| AEVY | 6.64 |
| AETC | 36.7 |
| AESS | 16.3 |
| AESQ | 4.68 |
| AEVI | 17.5 |
| AETH | 0.824 |
| QGNI | ≤ 0.25 |
| WYRH | ≤ 0.25 |

| Variant | enrichment ratio |
| --- | --- |
| EKKS | ≤ 0.25 |
| RHGF | ≤ 0.25 |
| REAM | ≤ 0.25 |
| PMYC | ≤ 0.25 |
| VLES | ≤ 0.25 |
| QQHF | ≤ 0.25 |
| GTWR | ≤ 0.25 |
| KCDP | ≤ 0.25 |
| VWMG | ≤ 0.25 |
| AIVF | 2.34 |
| AETI | 16.8 |
| AETA | 5.73 |
| MEVL | 11.6 |
| AEVC | 14.6 |
| QEVF | ≤ 0.25 |
| NEVL | ≤ 0.25 |
| AETD | ≤ 0.25 |
| AEVF | 14.3 |
| MAVL | 2.43 |
| AEVG | 6.84 |

Source: a collection of fitness landscapes (doi:10.1126/science.1257360)
